Compound activity from PubChem BioAssay.
FEN1 inh-1 = qHTS Assay for the Inhibitors of Human Flap endonuclease 1 (FEN1); Potency, µM (titrated, usually from 114 µM), without a hit: top-dose activity change, negative = inhibition, actives largely listed as inhibitors; actives 0.35% (n = 390,000); P39748; Recombinant FEN1 flap cleavage, fluorescence, 15 min; also: potency is read from the fitted curve at half-maximal effect; % is scaled to controls: 0 for no effect and ±100 for the full control effect; nearly all actives have a fitted effect of over 65% in size
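Steps: FEN1 (10 nM) dispensed; compound added by pin tool; 15 min at room temperature; substrate added to 50 nM final; reads at 0 min and 15 min; data normalized and fitted (four-parameter Hill).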
POLI inh = qHTS for Inhibitors of Polymerase Iota; DNA polymerase iota (Homo sapiens), Q9UNA4; Pol iota fluorescent replication assay, 10 min; Potency, µM (titrated, usually from 115 µM), inactives show at the highest dose activity, negative = inhibition, actives largely listed as inhibitors; actives 1% (n = 390,000); AID 588590, 2011; also: potency is read from the fitted curve at half-maximal effect
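Pol iota at 10 nM preincubated 15 min with compounds at room temperature; reaction started with fluorescent substrate, 50 nM final. Fluorescence read kinetically at 0 and 10 min; buffer-only wells as negative control.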
WRN helicase inh-1 = qHTS for Inhibitors of WRN Helicase | Bifunctional 3'-5' exonuclease/ATP-dependent helicase WRN (Homo sapiens), Q14191 | actives 0.46% (n = 360,000) | WRN helicase unwinding, fluorescent forked duplex, kinetic | Potency, µM (top dose mostly 114 µM), without a hit: at the highest dose activity change, negative = inhibition, most hits filed as inhibitors; also: potency is read from the fitted curve at half-maximal effect; % is scaled to controls: 0 for no effect and ±100 for the full control effect; nearly all actives have a fitted effect of over 55% in size
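WRN at 20 nM final was preincubated with compound for 15 min at room temperature; reaction started with 100 nM forked duplex oligonucleotide carrying fluorophore and quencher plus 2 mM ATP (final). Unwinding followed kinetically by red fluorescence (ex 525/em 598 nm).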
Pol kappa inh-1 = qHTS for Inhibitors of Polymerase Kappa | DNA polymerase kappa (Homo sapiens), Q9UBT6 | purified Pol kappa, fluorescent DNA synthesis assay, 10 min | Potency, µM (top dose mostly 107 µM), for the others: at the highest dose activity, negative = inhibition, actives largely listed as inhibitors | actives 0.53% (n = 400,000); also: potency is read from the fitted curve at half-maximal effect; % is scaled to controls: 0 for no effect and ±100 for the full control effect
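Pol kappa 10 nM + cpd, 15 min RT; start w/ substrate 50 nM final; fluorescence kinetic read, 0 and 10 min. Neg ctrl: buffer, no enzyme.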
Pol eta inh-1 = qHTS for Inhibitors of Polymerase Eta; DNA polymerase eta (Homo sapiens), Q9Y253; recombinant Pol eta, fluorescent DNA replication assay; Potency, µM (titrated, usually from 114 µM), without a hit: at the highest dose activity change, negative = inhibition, usual class: inhibitors; actives 1.2% (n = 390,000); AID 588591, 2011; also: potency is read from the fitted curve at half-maximal effect; % is scaled to controls: 0 for no effect and ±100 for the full control effect
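Pol eta at 10 nM preincubated with compounds 15 min at room temperature; reaction started with fluorescent substrate (50 nM final) and read kinetically at 0 and 10 min.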
POLB inh = qHTS Assay for Inhibitors of DNA Polymerase Beta | AID 485314, 2010 | actives 1.3% (n = 340,000) | Potency, µM (highest dose often 114 µM), without a hit: top-dose activity change, negative = inhibition, most hits filed as inhibitors | Pol beta primer extension/strand displacement, fluorescence kinetic; also: potency is read from the fitted curve at half-maximal effect; % is scaled to controls: 0 for no effect and ±100 for the full control effect
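Homogeneous kinetic assay of primer extension and strand displacement by 10 nM Pol beta, preincubated 15 min at room temperature with compound before 50 nM substrate (final) was added. Read at 0 and 10 min; four-parameter Hill fit.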
PGK validate = qHTS for inhibitors of Phosphogylcerate Kinase: Hit Validation Screen. shares compounds with Pol kappa inh-1. TbPGK coupled GAPDH assay, Kinase-Glo luminescence. Potency, µM (doses to about 57.5 µM), inactives show at the top dose activity change, negative = inhibition, hits mostly inhibitors. actives 79% (n = 500). AID 686980, 2013; also: potency is read from the fitted curve at half-maximal effect; % is scaled to controls: 0 for no effect and ±100 for the full control effect; nearly all actives have a fitted effect of over 65% in size
Pol iota confirm = qHTS for Inhibitors of Polymerase Iota: Confirmatory Assay for Cherry-picked Compounds; shares compounds with Pol kappa inh-1; Pol iota primer extension, TAMRA/BHQ fluorescence; Potency, µM, hits mostly inhibitors; actives 77% (n = 1,500); AID 720496, 2013; also: potency is read from the fitted curve at half-maximal effect
GALK inh confirm = Confirmation Assay for Inhibitors of Human Galactokinase (GALK) | shares compounds with Pol eta inh-1 | purified GALK, Kinase-Glo ATP depletion luminescence | Potency, µM (highest dose often 115 µM), inactives show top-dose activity, negative = inhibition, hits mostly inhibitors | actives 70% (n = 150) | AID 2015, 2009
Redox cycling = Confirmatory Assay for Inhibitors of Human Galactokinase (GALK): Phenol-HRP redox assay counterscreen | AID 2035, 2009 | actives 40% (n = 150) | Phenol red-HRP H2O2 redox cycling, absorbance 600 nm | Potency, µM (doses to about 115 µM), for the others: at the top dose activity change, negative = H2O2 signal, actives largely listed as inhibitors | shares compounds with Pol eta inh-1
HEK293 tox = Secondary Assay for Inhibitors of Human Galactokinase (GALK): HEK-293 Cell Viability Assay; shares compounds with Pol eta inh-1; HEK-293 viability, ATP luminescence (CellTiter-Glo), 24/48 h; Potency, µM (doses to about 46.1 µM), without a hit: at the top dose activity change, negative = cytotoxicity, most hits filed as inhibitors; actives 10% (n = 170); AID 2547, 2010; also: potency is read from the fitted curve at half-maximal effect; % is scaled to controls: 0 for no effect and ±100 for the full control effect
Pol kappa inh-2 = qHTS for Inhibitors of Polymerase Kappa: Confirmatory Assay for Cherry-picked Compounds | purified Pol-kappa, fluorescent strand-displacement substrate | shares compounds with Pol eta inh-1 | AID 720501, 2013 | Potency, µM, actives largely listed as inhibitors | actives 76% (n = 920); also: potency is read from the fitted curve at half-maximal effect
Pol eta inh-2 = qHTS for Inhibitors of Polymerase Eta: Confirmatory Assay for Cherry-picked Compounds; shares compounds with Pol eta inh-1; Pol eta primer extension, TAMRA/BHQ fluorescence, 10 min; Potency, µM, hits mostly inhibitors; actives 64% (n = 2,600); AID 720502, 2013; also: potency is read from the fitted curve at half-maximal effect
FEN1 inh-2 = qHTS Assay for the Inhibitors of FEN1: Confirmatory Assay for Cherry-picked Compounds; Potency, µM, most hits filed as inhibitors; actives 79% (n = 880); shares compounds with FEN1 inh-1; FEN1 flap cleavage, TAMRA/BHQ2 fluorogenic DNA substrate; also: potency is read from the fitted curve at half-maximal effect; nearly all actives have a fitted effect of over 60% in size
WRN helicase inh-2 = qHTS for Inhibitors of WRN Helicase: Confirmatory Assay for Cherry-picked Compounds; actives 63% (n = 610); WRN helicase DNA unwinding, fluorescence kinetic; Potency, µM (series often up to 57.1 µM), inactives show at the top dose activity, negative = inhibition, usual class: inhibitors; shares compounds with WRN helicase inh-1; also: potency is read from the fitted curve at half-maximal effect; nearly all actives have a fitted effect of over 65% in size
TO displacement = qHTS for Inhibitors of WRN Helicase: Thiazole Orange DNA Binding Counterscreen. Potency, µM (top dose mostly 57.1 µM), without a hit: at the highest dose activity change, negative = inhibition, hits mostly inhibitors. shares compounds with WRN helicase inh-1. actives 10% (n = 610). thiazole orange DNA binding displacement, fluorescence;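 also: drop in dye fluorescence marks compound binding to DNA; potency is read from the fitted curve at half-maximal effect; % is scaled to controls: 0 for no effect and ±100 for the full control effect; nearly all actives have a fitted effect of over 60% in size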
BLM counter = qHTS for Inhibitors of WRN Helicase: BLM Helicase Counterscreen for WRN Inhibitors | shares compounds with WRN helicase inh-1 | Recombinant BLM helicase DNA unwinding, red fluorescence | Potency, µM (doses to about 57.1 µM), for inactives: at the highest dose activity change, negative = inhibition, hits mostly inhibitors | actives 60% (n = 610) | AID 720503, 2013; also: potency is read from the fitted curve at half-maximal effect; nearly all actives have a fitted effect of over 60% in size
Target sequence (P54132 whole entry, looked up): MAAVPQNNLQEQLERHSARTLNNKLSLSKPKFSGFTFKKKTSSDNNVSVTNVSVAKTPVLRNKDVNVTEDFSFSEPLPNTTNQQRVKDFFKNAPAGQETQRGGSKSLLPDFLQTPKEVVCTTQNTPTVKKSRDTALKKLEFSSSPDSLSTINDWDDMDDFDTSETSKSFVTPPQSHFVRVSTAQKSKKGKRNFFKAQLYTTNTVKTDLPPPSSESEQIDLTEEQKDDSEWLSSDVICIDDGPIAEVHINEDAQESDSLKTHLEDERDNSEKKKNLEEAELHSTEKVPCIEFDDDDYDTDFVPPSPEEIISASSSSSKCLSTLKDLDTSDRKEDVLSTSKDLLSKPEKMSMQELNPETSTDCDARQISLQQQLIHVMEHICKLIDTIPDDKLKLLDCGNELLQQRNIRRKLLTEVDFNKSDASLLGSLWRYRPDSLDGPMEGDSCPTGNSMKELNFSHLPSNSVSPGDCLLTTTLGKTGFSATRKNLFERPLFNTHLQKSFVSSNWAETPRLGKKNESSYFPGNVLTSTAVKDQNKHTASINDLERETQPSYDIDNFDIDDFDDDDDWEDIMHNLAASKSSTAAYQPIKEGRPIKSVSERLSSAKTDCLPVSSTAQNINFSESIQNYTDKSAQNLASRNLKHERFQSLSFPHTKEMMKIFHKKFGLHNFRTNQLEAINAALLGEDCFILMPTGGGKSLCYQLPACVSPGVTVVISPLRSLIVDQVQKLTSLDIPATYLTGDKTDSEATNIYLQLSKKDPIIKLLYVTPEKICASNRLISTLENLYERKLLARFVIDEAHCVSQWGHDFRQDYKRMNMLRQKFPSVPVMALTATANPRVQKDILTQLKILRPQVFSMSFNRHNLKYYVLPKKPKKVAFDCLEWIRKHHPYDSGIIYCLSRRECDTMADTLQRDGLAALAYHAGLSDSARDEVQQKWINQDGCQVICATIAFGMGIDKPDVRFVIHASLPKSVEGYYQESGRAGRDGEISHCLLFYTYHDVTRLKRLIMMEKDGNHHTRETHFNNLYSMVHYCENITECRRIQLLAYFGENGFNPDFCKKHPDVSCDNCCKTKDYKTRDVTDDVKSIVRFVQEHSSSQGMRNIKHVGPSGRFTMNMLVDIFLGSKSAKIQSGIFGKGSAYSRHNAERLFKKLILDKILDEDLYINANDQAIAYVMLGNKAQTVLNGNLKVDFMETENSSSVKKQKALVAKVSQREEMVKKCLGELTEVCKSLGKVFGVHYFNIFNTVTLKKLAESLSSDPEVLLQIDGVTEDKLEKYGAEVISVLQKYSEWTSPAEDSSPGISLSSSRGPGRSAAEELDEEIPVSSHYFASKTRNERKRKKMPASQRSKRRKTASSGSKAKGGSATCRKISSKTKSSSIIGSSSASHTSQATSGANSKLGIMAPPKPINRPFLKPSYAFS
An asterisk follows results filed as active; i = inactive; ? = inconclusive; nt = no result given; [ ] = another dose, or the depositor's remark. The list is not random: actives were taken first. Their share in the collection is about 2.4%. Calls follow the shape of the dose curve; as a rule, active = well fitted curve in the direction sought with a large enough effect; inconclusive = small, poorly fitted or top-dose-only effect, or another doubt; inactive = no such curve, though single readings can be large; an effect the other way counts as inactive or inconclusive.

SMILES	FEN1 inh-1	POLI inh	WRN helicase inh-1	Pol kappa inh-1	Pol eta inh-1	POLB inh	Pol iota confirm	Pol eta inh-2	WRN helicase inh-2	TO displacement	BLM counter	others
O=C(O)c1ccc(-n2cccc2/C=C2/SC(=O)N(CC(=O)N3CCCC3)C2=O)cc1	39.8µM*	3.55µM*	20µM*	7.08µM*	1.78µM*	2µM*	5.32*	6.75*	6.81µM*	5.8%	3.04µM*	PGK validate=5.8µM*
CCOC(=O)c1nn(-c2ccc(F)cc2)c(C)c1C(C)=O	-2.1%	1.5%	-1.3%	-6.1%	-4.5%	27.5%	nt	nt	nt	nt	nt
CN(C)C(=O)c1ccc(-c2ccc3ncnc(NCc4ccccc4)c3c2)cc1	nt	nt	nt	7.4%[60.1 µM]	nt	nt	nt	nt	nt	nt	nt
O=C1OC(c2cccs2)=N/C1=C/c1ccc(-c2cccc(C(=O)O)c2)o1	39.8µM*	20µM*	?	44.7µM*	14.1µM*	3.55µM*	37.7*	26.9*	19.2µM*	?	?
CC(CSC(=O)c1ccccc1)C(=O)N1C[C@@H](Sc2ccccc2)C[C@H]1C(=O)O (stereo partly drawn)	nt	nt	nt	-1.4%[19.4 µM]	nt	nt	nt	nt	nt	nt	nt
O=C(O)CN1C(=O)/C(=C/c2ccc(N3CCCCC3)o2)SC1=S	44.7µM*	i	4.74µM*	50.1µM*	50.1µM*	17.8µM*	42.3*	33.8*	24.1µM*	43.3%	24.1µM*	Pol kappa inh-2=23.8*;FEN1 inh-2=47.8*
CCCCCCCCCOC(=O)CNc1nc(C#N)nc(NCC(=O)OCCCCCCCCC)n1	-9.2%	2.6%	nt	-6.7%	nt	nt	nt	nt	nt	nt	nt
Nc1ccc2c(c1)C(=O)C(=O)c1ccccc1-2	?	1µM*	35.5µM*	-8.5%	0.794µM*	5.01µM*	6.7*	4.78*	19.2µM*	?	3.41µM*	PGK validate=1.63µM*;GALK inh confirm=2.37µM*;Redox cycling=1.33µM*;HEK293 tox=7.91µM*
O=C(CS(=O)(=O)c1nc(-c2ccc(Cl)cc2)cn1-c1ccccc1)Nc1cccc(Cl)c1	-0.6%	?	nt	-17.1%	-15.3%	3.6%	nt	nt	nt	nt	nt
O=C(O)c1cccc(N2C(=O)c3cc([N+](=O)[O-])cc4cc([N+](=O)[O-])cc(c34)C2=O)c1	20µM*	2.24µM*	39.8µM*	22.4µM*	3.98µM*	6.31µM*	42.3*	23.9*	27.1µM*	-25.9%	?	PGK validate=10.3µM*;Pol kappa inh-2=15*
CCCCN1CC(c2nc3ccccc3n2CCCCOc2cccc(C)c2C)CC1=O (stereo not drawn)	-4.0%	29.7%	nt	-3.8%	-20.8%	-24.4%	nt	nt	nt	nt	nt
O=C(COC(=O)c1ccccc1)Nc1ncc([N+](=O)[O-])s1	44.7µM*	2.24µM*	2.99µM*	22.4µM*	0.794µM*	nt	2.67*	1.69*	3.41µM*	24.1µM*	1.08µM*	PGK validate=3.26µM*;Pol kappa inh-2=0.752*;FEN1 inh-2=67.5*
CSc1ccc(/C=N/Nc2cccc(C(=O)O)c2)cc1	22.4µM*	2.24µM*	11.2µM*	7.94µM*	1.12µM*	2µM*	2.67*	2.13*	4.82µM*	?	3.04µM*	FEN1 inh-2=42.6*
O=C1c2cc(O)c(O)cc2OC(c2ccc(O)c(O)c2)C1O (stereo not drawn)	31.6µM*	3.16µM*	?	8.91µM*	14.1µM*	nt	37.7*	26.9*	13.6µM*	-14.3%	?	Pol kappa inh-2=18.9*
CC(=O)Nc1ccc(NC(=O)c2cc(S(=O)(=O)N3CCCCC3)ccc2C)cc1	-11.1%	?	0.6%	-5.9%	-13.4%	nt	nt	nt	nt	nt	nt
